DUX4 txn inh = DUX4-mediated transcription inhibition | 293T-iDUX4 ZSCAN4-Gaussia luciferase reporter, 24 h; active compounds read low | activity change, negative = inhibition, % (concentration not given with the values) | 37,000 tested, 0.8% active | AID 1224904;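 active = mean inhibition of at least 10% in the main channel, exceeding the control channel by a set limit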;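 note: 0% = median of neutral control wells and -100% = median of positive control wells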
The depositor's hits bear a star. The sample as a whole holds a higher share of hits than the screen did.

SMILES | DUX4 txn inh
CC(=O)N1[C@@H]2Cn3c(ccc(-c4cccc(C(=O)N(C)C)c4)c3=O)[C@H]1[C@@H](C(=O)O)[C@@H]2CO | -5
O=C(Cc1ccncc1)N1CCCCN2[C@H](CO)[C@@H](c3ccc(-c4ccncc4)cc3)[C@H]2C1 | 16
COC(=O)[C@@H]1[C@@H](CO)[C@@H]2Cn3c(ccc(-c4ccccc4F)c3=O)[C@H]1N2CC1CCCC1 | -9
O=C(Cc1ccccc1)N1CCCCN2[C@H](CO)[C@@H](c3ccc(C#CC4(O)CCCC4)cc3)[C@@H]2C1 | -5
O=C(Cc1ccncc1)N1CCCCN2[C@H](CO)[C@H](c3ccc(C#Cc4ccccc4F)cc3)[C@@H]2C1 | -39*

Bioassay records: PubChem BioAssay, Broad Institute
